The full list was thinned out, with hits kept by preference.
Shiga inhibitor: Shiga toxin inhibition. Vero cells, Shiga toxin protein synthesis inhibition reporter. inhibition, % at 38.7 µM. 9.2% of 290,000 active. AID 2315; in the data active = inhibition mostly above about 28%, no sharp cut-off; inactive = mostly below about 43%
Giardia FBPA inh-1: blocks Giardia fructose-bisphosphate aldolase activity | Potency, µM (titrated, usually from 59.6 µM), usual class: inhibitors | purified Giardia FBPA | A8B2U2 | 0.71% of 290,000 active; also: nearly all actives have a fitted effect of over 55% in size
Target sequence (A8B2U2 whole entry, looked up): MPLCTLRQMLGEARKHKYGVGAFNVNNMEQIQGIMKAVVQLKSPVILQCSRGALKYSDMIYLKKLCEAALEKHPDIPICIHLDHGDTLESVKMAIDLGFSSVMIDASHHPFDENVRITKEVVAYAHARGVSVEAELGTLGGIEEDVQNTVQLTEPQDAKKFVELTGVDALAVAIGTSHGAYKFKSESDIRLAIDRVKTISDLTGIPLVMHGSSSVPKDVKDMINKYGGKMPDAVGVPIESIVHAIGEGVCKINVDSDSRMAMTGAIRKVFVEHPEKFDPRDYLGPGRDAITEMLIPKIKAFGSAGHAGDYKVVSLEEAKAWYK
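Giardia FBPA (40 nM reagent) was preincubated 10 min at RT with compound (up to 57.5 uM final), then substrate plus GAPDH/TPI/NAD/arsenate coupling system with diaphorase/resazurin was added; resorufin fluorescence (525/598 nm) was read after 20 min.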
Tb PYK inh: blocks Trypanosoma brucei pyruvate kinase | TbPYK enzyme, Kinase-Glo Plus ATP luminescence, 45 min | Potency, µM (series often up to 76.8 µM), usual class: inhibitors | AID 624173 | 0.12% of 410,000 active; also: nearly all actives have a fitted effect of over 50% in size
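Glycolytic pyruvate kinase of T. brucei was incubated with substrate, test compound and 130 uM ADP for 45 minutes at room temperature. Luminescent Kinase-Glo Plus signal was measured after 10 minutes.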
CHX counter: counter-screen hit for Shiga toxin inhibitors, cycloheximide; cell reporter, cycloheximide protein synthesis inhibition counterscreen; max response, %; 12% of 300,000 active; AID 2314; in the data active = max response mostly above about 13%, no sharp cut-off; inactive = mostly below about 14%; also: read at 38.3 µM for the half of the compounds with a filed dose
RE007 growth inh: less growth of the S. pombe RE007 Vpr strain; S. pombe RE007 Vpr strain, BacTiter-Glo ATP luminescence, 24 h; Potency, µM (doses to about 92.2 µM), hits mostly inhibitors; 0.21% of 360,000 active; AID 651644; active = well fitted falling curve with a large enough effect; inconclusive = small, poorly fitted or top-dose-only effect; inactive = no such curve, though single readings can be large or run the other way; also: nearly all actives have a fitted effect of over 50% in size
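Fission yeast strain RE007, carrying one chromosomally integrated HIV-1 vpr copy, was seeded at OD 0.01 in PMG+AL medium with 23 nL pinned compound. After 24 h at 30 °C and 99% humidity, viability was read by BacTiter-Glo luminescence.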
LmPK inh: blocks Leishmania mexicana pyruvate kinase activity; Q27686; purified LmPK, Kinase-Glo ATP luminescence, 1 h; Potency, µM (doses to about 57.5 µM), actives largely listed as inhibitors; 0.37% of 290,000 active; AID 1721
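Screened at intermediate enzyme activity to detect both inhibitors and activators: LmPK at 0.1 nM, with a 0.5 nM enzyme column as activation reference. PEP 0.5 mM, ADP 0.1 mM; ATP detected by luminescence after 1 h.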
Giardia growth: inhibitors of Giardia lamblia growth. shares compounds with Giardia FBPA inh-1. Giardia lamblia trophozoite growth inhibition. Potency, µM (series often up to 57.5 µM), actives largely listed as inhibitors. 5% of 1,500 active;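 also: trophozoites exposed to compound for 48 h at 37 °C; nearly all actives have a fitted effect of over 70% in size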
Mammalian tox: toxic to mammalian cells in Giardia aldolase counter-screen. shares compounds with Giardia FBPA inh-1. mammalian cell viability counter-screen, qHTS. Potency, µM (titrated, usually from 57.5 µM), actives largely listed as inhibitors. 4% of 1,500 active. AID 2786;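 also: Chinese hamster ovary cells used as mammalian cytotoxicity surrogate; viability measured as cellular ATP by luminescence; compound exposure lasted 48 h before reading; nearly all actives have a fitted effect of over 60% in size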
Giardia FBPA inh-2: confirmation of Giardia fructose-bisphosphate aldolase inhibitors | shares compounds with Giardia FBPA inh-1 | purified Giardia aldolase enzyme activity, qHTS | Potency, µM (doses to about 57.5 µM), hits mostly inhibitors | 5% of 1,500 active; also: nearly all actives have a fitted effect of over 45% in size
Rabbit aldolase: rabbit FBP aldolase inhibition by Giardia aldolase hits. shares compounds with Giardia FBPA inh-1. Rabbit muscle FBPA enzyme inhibition, selectivity counter-screen. Potency, µM (highest dose often 57.5 µM), hits mostly inhibitors. 4% of 1,500 active. AID 2794; also: nearly all actives have a fitted effect of over 60% in size
GAPDH counter: counter-screen for Giardia aldolase inhibitors: GAPDH coupling enzyme; shares compounds with Giardia FBPA inh-1; GAPDH coupling enzyme counterscreen, biochemical, qHTS; Potency, µM (highest dose often 57.5 µM), most hits filed as inhibitors; 6% of 1,500 active; AID 2795; also: nearly all actives have a fitted effect of over 55% in size
Each line names hits and unclear results; the compound was inactive in the other large screens (follow-up assays come after a bar, where shown); [ ] = dose if it differs, or a comment. Unless noted, calls follow the shape of the dose curve; as a rule, active = well fitted curve in the direction sought with a large enough effect; inconclusive = small, poorly fitted or top-dose-only effect, or another doubt; inactive = no such curve, though single readings can be large; an effect the other way counts as inactive or inconclusive.

CC1CCN(S(=O)(=O)c2ccc3c(c2)c(=O)c(C(=O)NCCc2ccccc2)cn3C)CC1	none (no result: Shiga inhibitor, Giardia FBPA inh-1, CHX counter, RE007 growth inh, LmPK inh)
O=C(/C=C/c1ccco1)NC(=S)Nc1ccccc1N1CCCC1	none
CCc1ccc2oc(C(=O)NCCc3ccc(OC)c(OC)c3)cc(=O)c2c1	none (no result: Shiga inhibitor, Giardia FBPA inh-1, CHX counter, RE007 growth inh, LmPK inh)
CCCN1CCC(N2CCN(c3ccc([N+](=O)[O-])cc3)CC2)CC1	Giardia FBPA inh-1 15.8µM | Giardia growth inactive[10.4 µM] | Mammalian tox inactive | Giardia FBPA inh-2 inactive | Rabbit aldolase inactive | GAPDH counter inactive
CCCCSCCCNC(=O)C1CCC(CNS(=O)(=O)c2c(C)cc(C)cc2C)CC1 (stereo not given)	none (no result: Shiga inhibitor, Giardia FBPA inh-1, CHX counter, RE007 growth inh, LmPK inh)
Cc1oc(CSCCSCc2cc(C(=O)O)c(C)o2)cc1C(=O)O	Giardia FBPA inh-1 14.1µM (no result: Shiga inhibitor) | Giardia growth inactive | Mammalian tox inactive | Giardia FBPA inh-2 inactive | Rabbit aldolase inactive | GAPDH counter inactive
CSc1ncc(C(=O)Nc2cccc(C)c2C)c(-c2ccccc2)n1	none (no result: Shiga inhibitor, Giardia FBPA inh-1, CHX counter, RE007 growth inh, LmPK inh)
COc1cc(CN2CCN(C(=O)CC(C)C)CC2)cc(OC)c1O	Giardia FBPA inh-1 15.8µM | Giardia growth inconclusive | Mammalian tox inactive | Giardia FBPA inh-2 3.98µM | Rabbit aldolase inconclusive | GAPDH counter inactive
Brc1cccc(OCCCCn2cncn2)c1	Giardia FBPA inh-1 28µM | Giardia growth inactive | Mammalian tox inactive | Giardia FBPA inh-2 inactive | Rabbit aldolase inactive | GAPDH counter inactive
COc1ccc(CNc2ncc(-c3cccc([N+](=O)[O-])c3)n2C)c(OC)c1OC	Giardia FBPA inh-1 25.1µM | Giardia growth inconclusive | Mammalian tox inactive | Giardia FBPA inh-2 inactive | Rabbit aldolase inactive | GAPDH counter inactive
NC(=O)NC(=O)CC1S/C(=N/N=C2\CSC(=O)N2)NC1=O (stereo not given)	Giardia FBPA inh-1 12.6µM | Giardia growth inactive | Mammalian tox inactive | Giardia FBPA inh-2 inactive | Rabbit aldolase inactive | GAPDH counter inactive
CC(C)CC(=O)NC(=S)Nc1ccc(N2CCN(C(=O)c3cccs3)CC2)cc1	none
Cc1ccc(-c2nn(-c3ccc(F)cc3)c3c2cnc2cc(F)c(F)cc23)cc1	none (no result: Shiga inhibitor, Giardia FBPA inh-1, CHX counter, RE007 growth inh, LmPK inh)
CCOC(=O)c1cccc(NC(=O)c2cc(S(=O)(=O)N3CCCCCC3)cn2C)c1	none (no result: Shiga inhibitor, Giardia FBPA inh-1, CHX counter, RE007 growth inh, LmPK inh)
O=C(O)CNC(=O)CC1S/C(=N/N=C2/NC(=O)CS2)NC1=O (stereo not given)	Giardia FBPA inh-1 17.7µM | Giardia growth inconclusive | Mammalian tox inactive | Giardia FBPA inh-2 inactive | Rabbit aldolase inactive | GAPDH counter inactive
CSS(=O)(=O)c1cccc2cccnc12	Giardia FBPA inh-1 18µM, Tb PYK inh inconclusive | Giardia growth inactive | Mammalian tox inactive | Giardia FBPA inh-2 inactive | Rabbit aldolase inconclusive | GAPDH counter inconclusive
CC(=O)O[C@@H]1C[C@@]2(C)C(c3ccoc3)C[C@H]3O[C@]32[C@]2(C)C(=O)C(O)=C3C(C)(C)C(=O)C=C[C@]3(C)C12 (stereo not given in full)	none (no result: Shiga inhibitor, Tb PYK inh, CHX counter, RE007 growth inh, LmPK inh)
O=C(NNC(=S)Nc1ccc(Cl)c(Cl)c1)c1ccccn1	Shiga inhibitor 87.3, Giardia FBPA inh-1 14.1µM, CHX counter 36.5 | Giardia growth inactive[10.4 µM] | Mammalian tox inconclusive | Giardia FBPA inh-2 inactive | Rabbit aldolase inactive | GAPDH counter inactive
CC1=NN(C(N)=S)C(=O)C1N=Nc1ccccc1C(=O)O (stereo not given)	Giardia FBPA inh-1 14µM (no result: Shiga inhibitor) | Giardia growth inactive[10.4 µM] | Mammalian tox inactive | Giardia FBPA inh-2 inactive | Rabbit aldolase inactive | GAPDH counter inactive
